Data on 25 molecules can be found in PubChem BioAssay (Tox21).

The structures appear in SMILES notation. Where “and” joins values, the source holds several entries; their conditions need not be identical. Equal entries are not always repeated. Results filed as inconclusive are left out. Values without a mark were called inactive. Calls of active or inactive are those of the source. Unless noted, the call rests on the fitted dose curve; in most records, active means well fitted curve in the direction sought with a large enough effect in the repeat runs; inconclusive means weak or mixed curves; inactive means no such curve, though single readings can be large; an effect the other way counts as inactive or inconclusive.

Experiment [1] has as its target Luciferin 4-monooxygenase (Photinus pyralis) (UniProt P08659). The experiment in a line: qHTS assay to identify small molecule inhibitors of firefly luciferase (AID 1224835). Further: nearly all actives have a fitted effect of over 25% in size. Further: potency means the concentration at half of the fitted maximal effect. On activity change, negative = inhibition: series mostly up to about 120 µM. In a few lines: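 Quantitative HTS format; KM concentrations of both substrates. Purified P. pyralis FLuc activity quantified from luminescence images.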
Background: qHTS replaces the single test concentration by a dilution series.

A short description of experiment [2]: qHTS assay to identify small molecule antagonists of the constitutive androstane receptor (CAR) signaling pathway - cell viability counter screen (AID 1224837). Further: nearly all actives have a fitted effect of over 45% in size. Further: potency means the concentration at half of the fitted maximal effect. On activity change, negative = cytotoxicity: series mostly up to about 92 µM. Put shortly:
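Using CellTiter-Fluor, viability is scored in HepG2 cells stably carrying hCAR and a 2.2kb CYP2B6 reporter after 23 hr compound exposure across 15 concentrations, with CITCO present at 50 nM.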

In experiment [3] the target is Nuclear receptor subfamily 1 group I member 3 (Homo sapiens) (UniProt Q14994). Put plainly: qHTS assay to identify small molecule antagonists of the constitutive androstane receptor (CAR) signaling pathway (AID 1224838).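 Further: HepG2 cells stably expressing hCAR with CYP2B6 luciferase reporter stimulated by CITCO; nearly all actives have a fitted effect of over 40% in size.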 Further: potency means the concentration at half of the fitted maximal effect. In a few lines:
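Reporter luminescence was quantified after 24 h exposure of hCAR/CYP2B6-2.2kb double-stable HepG2 cells to compounds at 15 concentrations in the presence of 50 nM CITCO final.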

Experiment [4] shares this target. Put plainly: qHTS assay to identify small molecule agonists of the constitutive androstane receptor (CAR) signaling pathway (AID 1224839). Further: nearly all actives have a fitted effect of over 15% in size. Further: potency means the concentration at half of the fitted maximal effect.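 On activation: HepG2 cells stably carrying human CAR and a CYP2B6 luciferase reporter; series mostly up to about 92 µM.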 Put shortly:
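Luminescent ONE-Glo read-out after 24 hr, 37 C exposure of double-stable HepG2-CYP2B6-hCAR reporter cells to a 15-point compound series, in the presence of 0.75 uM PK11195 (final).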

Experiment [5] in a line: qHTS assay to identify small molecule antagonists of the estrogen related receptor signaling pathway with the pleiotropic PPARgamma coactivator (PGC) from Tox21 10K library - cell viability counter screen (AID 1224840; active means well fitted cell-killing curve with a large enough effect in the repeat runs, not every such curve was filed as active; further: nearly all actives have a fitted effect of over 40% in size; further: potency means the concentration at half of the fitted maximal effect). In a few lines:
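Here the PGC/ERR cells serve as a cytotoxicity control: they are exposed to compounds for 17.5 hours at 37 C, and live-cell signal is quantified using CellTiter-Fluor fluorescence.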

A short description of experiment [6]: qHTS assay to identify small molecule antagonists of the estrogen related receptor signaling pathway with the pleiotropic PPARgamma coactivator (PGC) from Tox21 10K library (AID 1224841; call rule not given here; further: series mostly up to about 92 µM; actives are mostly falling curves and most rising ones were filed inactive; nearly all actives have a fitted effect of over 50% in size). Put shortly:
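Each well held 2,000 PGC/ERR cells, pre-incubated six hours (37 C, 5% CO2). Test substances in DMSO were added by pin tool and left for 18 h at 37 C before luciferase detection by One-Glo.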

The nature of experiment [7]: qHTS assay to identify small molecule agonists of the estrogen related receptor signaling pathway with the pleiotropic PPARgamma coactivator (PGC) from Tox21 10K library (AID 1224842). Further: nearly all actives have a fitted effect of over 15% in size. Further: potency means the concentration at half of the fitted maximal effect. Put shortly: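 PGC/ERR reporter cells (NTP line) were seeded 2,000 per well, rested 6 h at 37 C/5% CO2, then pin-dosed with compounds in DMSO for 18 h at 37 C; luciferase read by One-Glo luminescence after 30 min at room temperature.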

Experiment [8] is described as follows: qHTS assay to identify small molecule agonists of the hypoxia (HIF-1) signaling pathway - cell viability counter screen (AID 1224844; calls by dose curve; further: nearly all actives have a fitted effect of over 50% in size). In a few lines: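 Multiplexed with the HRE beta-lactamase assay, this viability read used CellTiter-Glo luminescence (30 min, RT) on HRE-bla ME-180 cells treated 17 hrs with compounds in 0.5% dialyzed FBS medium.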
Experiment [9] has as its target Thyrotropin receptor (Homo sapiens) (UniProt P16473). Put plainly: qHTS assay to identify small molecule agonists of the thyroid stimulating hormone receptor (TSHR) signaling pathway (AID 1224843; calls by dose curve; further: nearly all actives have a fitted effect of over 45% in size; further: potency means the concentration at half of the fitted maximal effect). In a few lines:
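Cell line HEK293 with TSHR; density 800/well. Exposure 30 min RT. Readout HTRF cAMP (cAMP-d2/anti-cAMP-cryptate), 1 h RT before reading.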

The nature of experiment [10]: qHTS assay to identify small molecule agonists of the constitutive androstane receptor (CAR) signaling pathway - cell viability counter screen (AID 1224836). Further: series mostly up to about 92 µM; nearly all actives have a fitted effect of over 45% in size. In a few lines:
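Cell viability multiplexed with the CAR agonist screen: CellTiter-Fluor fluorescence after 23 hr at 37 C. HepG2-CYP2B6-hCAR cells got compounds at 15 concentrations with PK11195 at 0.75 uM final.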
On the % scale 0 is the no-effect control and ±100 the full control effect.

Luciferin 4-monooxygenase (Photinus pyralis), sequence (P08659 whole entry, looked up): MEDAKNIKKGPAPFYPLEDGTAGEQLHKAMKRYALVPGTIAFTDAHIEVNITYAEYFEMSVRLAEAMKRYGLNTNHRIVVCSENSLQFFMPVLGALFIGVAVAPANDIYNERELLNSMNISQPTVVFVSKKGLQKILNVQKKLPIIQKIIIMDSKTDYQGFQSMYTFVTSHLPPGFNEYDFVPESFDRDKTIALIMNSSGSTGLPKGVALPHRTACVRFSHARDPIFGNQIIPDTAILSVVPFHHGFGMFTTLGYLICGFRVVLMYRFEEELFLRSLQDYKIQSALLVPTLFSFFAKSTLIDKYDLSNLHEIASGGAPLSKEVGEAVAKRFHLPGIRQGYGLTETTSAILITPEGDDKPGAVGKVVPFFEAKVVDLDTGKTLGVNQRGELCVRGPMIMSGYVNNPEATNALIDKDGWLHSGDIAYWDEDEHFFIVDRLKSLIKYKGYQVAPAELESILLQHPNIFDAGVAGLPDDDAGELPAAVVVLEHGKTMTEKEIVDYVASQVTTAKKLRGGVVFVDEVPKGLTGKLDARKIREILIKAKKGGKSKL
Nuclear receptor subfamily 1 group I member 3 (Homo sapiens), sequence (Q14994 whole entry, looked up): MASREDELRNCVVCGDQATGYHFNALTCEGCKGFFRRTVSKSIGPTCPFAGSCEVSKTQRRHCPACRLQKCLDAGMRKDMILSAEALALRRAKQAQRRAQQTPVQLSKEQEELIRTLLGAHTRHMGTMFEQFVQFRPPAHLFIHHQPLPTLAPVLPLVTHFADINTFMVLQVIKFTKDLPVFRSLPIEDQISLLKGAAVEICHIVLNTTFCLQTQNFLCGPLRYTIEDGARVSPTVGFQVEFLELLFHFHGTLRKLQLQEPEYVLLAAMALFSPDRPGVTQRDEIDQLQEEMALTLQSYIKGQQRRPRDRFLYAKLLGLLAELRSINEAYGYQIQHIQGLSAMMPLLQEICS
Thyrotropin receptor (Homo sapiens), sequence (P16473 whole entry, looked up): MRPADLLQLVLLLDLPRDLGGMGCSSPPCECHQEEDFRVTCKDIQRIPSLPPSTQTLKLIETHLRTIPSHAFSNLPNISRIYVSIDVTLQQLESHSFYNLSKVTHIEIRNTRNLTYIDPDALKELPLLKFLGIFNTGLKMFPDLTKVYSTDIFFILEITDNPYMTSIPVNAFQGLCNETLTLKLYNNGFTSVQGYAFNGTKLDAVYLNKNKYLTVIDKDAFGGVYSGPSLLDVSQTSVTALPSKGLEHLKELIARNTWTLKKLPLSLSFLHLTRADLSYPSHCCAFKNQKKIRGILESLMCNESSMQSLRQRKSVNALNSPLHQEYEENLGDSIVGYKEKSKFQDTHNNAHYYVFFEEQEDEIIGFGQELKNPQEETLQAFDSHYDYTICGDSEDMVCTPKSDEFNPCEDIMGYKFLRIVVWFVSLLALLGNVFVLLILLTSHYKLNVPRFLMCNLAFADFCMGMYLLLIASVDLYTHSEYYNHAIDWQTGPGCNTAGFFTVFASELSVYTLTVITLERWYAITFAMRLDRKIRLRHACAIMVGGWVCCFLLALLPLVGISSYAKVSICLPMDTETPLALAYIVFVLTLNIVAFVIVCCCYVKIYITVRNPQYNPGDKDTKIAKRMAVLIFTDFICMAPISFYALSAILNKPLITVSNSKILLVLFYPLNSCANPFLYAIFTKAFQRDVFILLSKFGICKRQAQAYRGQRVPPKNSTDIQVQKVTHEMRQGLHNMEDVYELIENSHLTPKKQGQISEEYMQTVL

Regarding `COCCOCCO`, the Potency result in experiment [1], in [2], in [3], in experiment [4], in experiment [5] and in [6] was “inactive” each time. The Potency entry in experiment [7] is “inactive”.
As for `Cc1ccccc1CCl`, the Potency result in [1], in experiment [2], in experiment [3], in experiment [4], in experiment [5] and in experiment [7] was “inactive” in each case. Besides, the Potency entry in experiment [8] is “inactive”.
Regarding `O=Cc1ccc2c(c1)OCO2`, the Potency result in [1], in experiment [2], in experiment [5], in experiment [9] and in experiment [8] was “inactive” each time.
With `C=CC(=O)OCCCCO`, the Potency entry in [1], in [2], in experiment [3], in experiment [4], in [5] and in experiment [6] was “inactive” each time. The Potency result in [7] and in experiment [8] was “inactive” each time.
Consider `C[C@H]1CNCCc2ccc(Cl)cc21`, for which the Potency result in experiment [1], in experiment [2], in [3], in experiment [4], in [7] and in [8] was “inactive” each time.
In the case of `CO/N=C(/C(=O)OC)c1ccccc1COc1ccccc1C`, the Potency result in [1], in experiment [2], in [3], in experiment [5], in experiment [7] and in experiment [8] was “inactive” in each case. In experiment [4], the Potency was 7.7 µM (active).
Consider `[O-][Cl+]O`, for which the Potency result in experiment [1], in experiment [2], in experiment [5], in experiment [6], in experiment [7] and in [8] was “inactive” in each case.
Take `CCCCC(O)(Cn1cncn1)c1ccc(Cl)cc1Cl` (stereo unspecified): the Potency result in experiment [1], in [3] and in [7] was “inactive” each time. In addition, the Potency in experiment [2] was 61.1 µM (active).
For `CC(Cl)Cl`, the Potency entry in experiment [1], in experiment [2], in [3], in experiment [4], in experiment [5] and in experiment [7] was “inactive” in each case. Also, the Potency entry in [9] and in [8] was “inactive” each time.
`NCC(CC(=O)O)c1ccc(Cl)cc1` (stereo unspecified): the activity change, negative = inhibition in experiment [1] is 0.511% [at 0.435 µM]. In addition, the viability change, negative = cytotoxic is 7.94% [at 0.349 µM] in experiment [10] and 7.5% [at 0.349 µM] in experiment [5]. Also, the activation in [7] is -1% [at 0.349 µM]. For the same molecule, the activity change, negative = cytotoxicity in experiment [8] is -2.38% [at 0.29 µM].
As for `c1ccc(C2CC2)c(OCC2=NCCN2)c1`, the Potency entry in experiment [1], in experiment [2], in [6], in [7] and in experiment [8] was “inactive” throughout.
Regarding `CCCCNP(N)(N)=S`, the Potency result in experiment [1], in [2], in [5], in experiment [9] and in experiment [8] was “inactive” throughout.
In the case of `O=C(O)C(F)(F)C(F)(F)C(F)(F)C(F)(F)C(F)(F)C(F)(F)C(F)(F)C(F)(F)C(F)(F)C(F)(F)F`, the Potency entry in [1], in experiment [2], in [3] and in [5] was “inactive” each time. Moreover, in experiment [7], the Potency is 57.9 µM (active).
Consider `CC1(C)[C@H](C=C(Cl)Cl)[C@@H]1C(=O)O[C@@H](C#N)c1cccc(Oc2ccccc2)c1`, for which the Potency entry in experiment [1], in [2], in [3], in experiment [5] and in experiment [8] was “inactive” each time.
As for `CO/C=C(/C(=O)OC)c1ccccc1COc1cccc(C(F)(F)F)n1`, the Potency entry in [1], in experiment [3], in experiment [7] and in experiment [8] was “inactive” throughout. In experiment [4], the Potency was 3.85 µM (active).
With `CCn1cc[n+](C)c1`, the Potency result in experiment [1] and in experiment [8] was “inactive” each time.
With `CC(C)(OO)c1ccccc1`, the Potency result in [1], in experiment [4], in experiment [5], in [7] and in [8] was “inactive” throughout. Further, the Potency in experiment [9] was 34.4 µM (active).
In the case of `OCCCBr`, the Potency entry in [2], in experiment [3], in experiment [4], in [5], in experiment [7] and in experiment [8] was “inactive” each time.
As for `CS/C(C)=N/OC(=O)N(C)SN(C)C(=O)O/N=C(\C)SC`, in experiment [1], the Potency was 31.7 µM (active). Besides, the Potency result in experiment [4] and in [7] was “inactive” in each case.
As for `Cc1ccc(-c2c(Cl)nc(C#N)n2S(=O)(=O)N(C)C)cc1`, the values for the Potency in [1] and in experiment [5] were 35.6 µM (active) and 61.1 µM (active), respectively. For the same molecule, the Potency result in [4] is “inactive”.
For the molecule `COc1ccc(-c2ccccc2)cc1NNC(=O)OC(C)C`, the Potency result in experiment [1], in [3], in experiment [7] and in experiment [8] was “inactive” throughout. For the same molecule, in experiment [4], the Potency was 63.7 µM (active).
Regarding `C(=NC1CCCCC1)=NC1CCCCC1`, the Potency result in experiment [1], in experiment [4], in [7], in [9] and in experiment [8] was “inactive” in each case. Moreover, the Potency was 10.9 µM (active) and 21.7 µM (active) in experiment [3]; 38.8 µM (active) in experiment [5].
As to `CC(=O)NC1CCSC1=O` (stereo unspecified), the Potency entry in [1], in experiment [2], in [7] and in experiment [8] was “inactive” in each case.
With `NCCCNCCCN`, the Potency result in [3], in experiment [4], in [9] and in [8] was “inactive” in each case.
As for `CCC(COC(=O)c1cc(OC)c(OC)c(OC)c1)(c1ccccc1)N(C)C` (stereo unspecified), the Potency result in [1], in experiment [3] and in [8] was “inactive” each time.
